# From PubChem
# An excerpt weighted towards active compounds, which were near 2.2% of everything screened.
# APP 5UTR inh: APP translation inhibition; SH-SY5Y APP 5'UTR-luciferase reporter, luminescence; inhibition, % at 2 µM; 0.82% of 190,000 active; AID 1285;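 active means inhibition above a set limit, derived from the sample mean plus 3 SD, cut at about 45% in these data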
# BaF3 tox: parental Ba/F3 viability inhibition as JAK2V617F counter-screen; CellTiter-Glo ATP luminescence; inhibition, % at 5.6 µM; 1.1% of 220,000 active; AID 1486;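 active means inhibition above a per-campaign cutoff, the mean inhibition of all tested compounds plus 3 SD, cut at about 27% in these data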;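 further: 0% = DMSO wells and 100% = JAK Inhibitor I control wells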
# KLF5 inh: inhibitors of KLF5 expression | 0.23% of 290,000 active | inhibition, % at 5 µM | DLD-1 KLF5 promoter-luciferase reporter, luminescence;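 active means inhibition above a per-plate limit of that plate's mean compound inhibition plus 3 SD, cut at about 60% in these data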;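 further: 0% = DMSO wells and 100% = LY294002 at 200 µM; higher means less KLF5 promoter-driven luciferase light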
# IEC-6 cytotox: IEC-6 cytotoxicity, counter-screen for KLF5 inhibitors | luminescence viability | inhibition, % at 5 µM | 0.78% of 290,000 active;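 further: 0% = plate median of test compound wells and 100% = cytotoxic reference compound wells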
# Ba/F3 V617F tox: reduce viability of Ba/F3 cells dependent on JAK2V617F; Ba/F3 EpoR-JAK2V617F viability, ATP luminescence; 1.1% of 220,000 active; inhibition, % at 5.6 µM;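 active means inhibition above the campaign mean plus 3 SD over all tested compounds, cut at about 24% in these data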;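 further: cytokine-independent growth of Ba/F3 cells driven by EpoR plus mutant JAK2; 0% = DMSO-treated cells and 100% = JAK inhibitor I control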
# aSyn UTR inh: 5' untranslated region of α-synuclein, MLPCN primary screen. alpha-synuclein 5'UTR reporter, inhibitor activity. inhibition, % (tested at 7.5 µM). 0.82% of 300,000 active; in the data active means inhibition above about 60%;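 further: H4 neuroglioblastoma cells stably carrying SNCA 5'UTR luciferase fusion; 0% = DMSO wells and 100% = positive control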
# IEC-6 cytotox cf: confirmation of cytotoxic compounds in rat IEC-6 intestinal epithelial cells | shares compounds with IEC-6 cytotox | IEC-6 rat intestinal epithelial viability, luminescence | inhibition, % at 5 µM | 63% of 1,900 active | AID 1907;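 further: 0% = vehicle and 100% = reference cytotoxic drug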
# An asterisk follows results filed as active; i = inactive; ? = inconclusive; . = no result shown. Unless noted, no stated cut-off is given here; in the data, active means inhibition above about 22%; inactive means the rest.
SMILES,APP 5UTR inh,BaF3 tox,KLF5 inh,IEC-6 cytotox,Ba/F3 V617F tox,aSyn UTR inh,IEC-6 cytotox cf
CCOC(=O)/C(=C\c1ccccc1)C(=O)c1cc(C(C)=O)c(Nc2ccccc2)s1,11,2,-17,5,1,-29,.
O=C(Oc1ccc2ccccc2c1)c1ccco1,19,4,-49,-1,-1,-13,.
COc1ccc(CC(=O)Oc2ccc(C(C)(C)C)cc2)cc1S(=O)(=O)N1CCOCC1,.,.,.,.,.,-1,.
C(=C\c1ccccc1)/CSc1nnc(-c2ccccc2)n1Cc1ccco1,17,23,6,34*,41*,14,36*
CC[C@@]1(O)C(=O)OCc2c1cc1n(c2=O)Cc2cc3c(CN(C)C)c(O)ccc3nc2-1,.,.,.,.,.,26,.
Cc1ccc(-c2nc3ncccc3o2)cc1NC(=O)c1ccc([N+](=O)[O-])o1,.,.,-7,98*,.,i,20
Cc1ccc(-c2[nH]ncc2/C=C(\C#N)C(=O)NC2CCCCC2)cc1,-27,6,13,22*,5,56,18
O=C(NC1CCCCC1)c1cccnc1Sc1ccccc1,.,.,-18,0,.,35,.
O=C(NCC1CCCO1)C1CCCN(S(=O)(=O)c2cc(Cl)ccc2Cl)C1 (centres undefined),.,.,-4,-4,.,-11,.
COc1cc(C(=O)Nc2nc3ccccc3[nH]2)cc(OC)c1OC,13,3,-16,7,4,-76,.
CCCC(=O)Nc1nc2ccc(S(=O)(=O)N3CCCCC3)cc2s1,79*,79*,49,54*,80*,27,59*
COc1cc(/C=C/C(=O)c2ccc3c(c2)OCCO3)cc(Br)c1OCC(=O)N(C)C,.,.,43,24*,.,i,17
O=C(Cn1nc2n(c1=O)-c1ccccc1SC2)N/N=C/c1cccs1,.,-2,-9,2,3,20,.
COc1ccc(CC(=O)Nc2ccc(N(C)C)c3ccccc23)cc1,.,.,-13,1,.,12,.
COc1ccc(NS(=O)(=O)c2cc(NC(=O)c3ccc(=O)[nH]c3)ccc2N2CCCC2)cc1,.,.,21,42*,.,-50,25*
CC(C)c1ccc(/C=C/C2=NNC(=O)CC2)cc1,-165,30*,-119,55*,38*,87*,37*
CCN(CC(=O)NC1CCS(=O)(=O)C1)S(=O)(=O)c1ccccc1Cl (centres undefined),.,.,-16,-2,.,3,.
Cc1cc(=O)oc2cc(OCCc3ccccc3)ccc12,.,.,-132,44*,.,-50,22*
O=C1CC2(CCN(C(=O)c3ccccc3[N+](=O)[O-])CC2)Oc2ccccc21,.,.,.,.,.,9,.
CNC(=O)/C(C#N)=C1\SC(Cc2ccc(F)cc2)C(=O)N1c1ccccc1C (centres undefined),.,-2,-14,7,3,-11,.
CCOc1ccc(Nc2c3ccccc3nc3ccccc23)cc1,.,68*,40,72*,76*,-94,44*
O=C(c1c[nH]c2ccccc12)C(Cl)c1ccccc1 (centres undefined),.,.,18,33*,.,-11,13
C=CCn1c(CSc2ccccc2[N+](=O)[O-])n[nH]c1=S,.,.,-23,6,.,10,.
CCN(CC)CCNc1ccc(CO)c2sc3ccccc3c(=O)c12,20,47*,13,54*,66*,-35,64*
CCOc1cc(/C=N/Nc2cc(C)nc(-n3nc(C)cc3C)n2)ccc1O,.,-1,4,54*,-1,68*,16
SMILES,APP 5UTR inh,BaF3 tox,KLF5 inh,IEC-6 cytotox,Ba/F3 V617F tox,aSyn UTR inh,IEC-6 cytotox cf
O=C(N/N=C/c1ccc2c(c1)OCO2)c1cccc(NC(=O)c2ccccc2Cl)c1,.,.,20,36*,.,-158,9
COC(=O)[C@@H]1Cc2c([nH]c3ccccc23)C(C)(C)N1C(=O)CCl,.,.,-35,95*,.,?,36*
CCOC(=O)c1ccc(N2CCOCC2)c(NC(=O)c2c(-c3ccccc3)noc2C)c1,.,54*,50,61*,75*,46,50*
COc1ccc(CNC(=O)c2coc(=O)c3ccccc23)cc1,-24,-3,-12,-2,-2,-4,.
CN(Cc1ccccc1)CC(O)COc1ccc(CNCc2ccc(Cl)s2)cc1 (centres undefined),13,3,-39,-3,0,-43,.
O=C(Nc1cc(S(=O)(=O)N2CCOCC2)ccc1OCC(F)(F)F)C1=COCCO1,.,.,.,.,.,2,.
CCc1cc(C(=O)N/N=C/c2ccc(OC)cc2)c2ccccc2n1,.,.,49,30*,.,-38,17
CC(=O)Nc1ccc(NC(=O)C(C)OC(=O)CNS(=O)(=O)c2ccc(Br)cc2Cl)cc1 (centres undefined),.,.,-26,-3,.,-8,.
O=C(c1ccc(N2CCN(C(=O)c3ccc(F)cc3F)CC2)cc1)c1cccc(F)c1,.,.,-35,6,.,-2,.
